DT40 TDP1 CPT – qHTS for Inhibitors of human tyrosyl-DNA phosphodiesterase 1 (TDP1): qHTS in cells in presence of CPT. chicken DT40 Tdp1-/-;hTDP1 cells + 20 nM CPT, ATP luminescence, 48 h. Potency, µM (highest dose often 46.2 µM), for inactives: at the top dose activity change, negative = growth inhibition, usual class: inhibitors. 420,000 tested, 12% active; also: potency is read from the fitted curve at half-maximal effect; % is scaled to controls: 0 for no effect and ±100 for the full control effect; nearly all actives have a fitted effect of over 55% in size
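Cell growth measured by CellTiter-Glo luminescence after a minimum 48 h, 37 C compound exposure with 20 nM CPT in Tdp1-knockout DT40 cells stably expressing hTDP1, seeded 400/well; qHTS titration format.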
HepG2 tox – qHTS for Inhibitors of TGF-b: Cytotox Counterscreen | HepG2 CAGA-GFP viability, ATP luminescence, 18 h | Potency, µM (top dose mostly 46.1 µM), inactives show at the top dose activity change, negative = cytotoxicity, usual class: cytotoxic | 410,000 tested, 0.76% active | AID 588856, 2011; also: potency is read from the fitted curve at half-maximal effect
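HepG2 CAGA-GFP cells (1000/well, DMEM with 1% FBS) received compound, then TGF-beta at 500 pg/mL final, and were incubated 18 hours at 37 degrees C. Viability was read by CellTiter-Glo luminescence. Media-only wells were set as complete cell-killing and DMSO as no toxicity.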
ASM inhibitor – Inhibitors of Secretory Acid Sphingomyelinase (S-ASM): qHTS | Sphingomyelin phosphodiesterase (Homo sapiens), P17405 | placental ASM, HMU-PC fluorogenic substrate, 60 min | Potency, µM (top dose mostly 57.5 µM), for inactives: at the top dose activity change, negative = inhibition, most hits filed as inhibitors | 340,000 tested, 0.006% active | AID 504937, 2011; also: potency is read from the fitted curve at half-maximal effect
Target sequence (P17405 47-631 limits assumed): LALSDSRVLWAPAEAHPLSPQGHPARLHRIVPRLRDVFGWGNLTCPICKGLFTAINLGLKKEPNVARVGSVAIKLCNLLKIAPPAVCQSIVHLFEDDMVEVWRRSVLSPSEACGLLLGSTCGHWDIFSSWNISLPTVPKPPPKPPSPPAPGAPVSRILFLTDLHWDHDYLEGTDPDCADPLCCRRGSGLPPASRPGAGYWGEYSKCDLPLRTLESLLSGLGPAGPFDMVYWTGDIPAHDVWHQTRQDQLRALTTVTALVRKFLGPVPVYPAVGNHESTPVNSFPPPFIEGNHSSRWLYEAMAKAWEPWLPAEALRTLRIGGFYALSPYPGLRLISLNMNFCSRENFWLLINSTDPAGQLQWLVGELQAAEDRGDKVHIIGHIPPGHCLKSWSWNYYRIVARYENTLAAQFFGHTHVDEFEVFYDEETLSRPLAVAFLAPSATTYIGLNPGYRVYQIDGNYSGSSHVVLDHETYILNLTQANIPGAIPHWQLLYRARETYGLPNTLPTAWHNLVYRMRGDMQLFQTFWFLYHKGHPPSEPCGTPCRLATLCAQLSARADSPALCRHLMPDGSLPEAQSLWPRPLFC
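qHTS format. ASM enzyme prepared from human placenta hydrolyses the fluorogenic substrate HMU-PC0 (9 uM final) over 60 min at 37 °C after a 10 min compound preincubation.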
IL-1B inflam inh – qHTS for Inhibitors of Inflammasome Signaling: IL-1-beta AlphaLISA Primary Screen; THP-1 LPS/ATP IL-1B secretion, AlphaLISA, 16 h; hits give low values; activity change, % at 57.5 µM; 360,000 tested, 4.7% active; AID 743279, 2014; in the data active = activity change below about -50%; inconclusive = mostly about -30% to -49%; also: % is scaled to controls: 0 for no effect and ±100 for the full control effect
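THP-1 cells pretreated 1 hr with compounds (up to 57.5 uM final), then stimulated with LPS (250 ng/mL final) plus ATP (1.25 mM final); secreted IL-1B measured by AlphaLISA after 16 hr, decreased signal indicating inhibition.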
DT40 TDP1 no CPT – qHTS for Inhibitors of human tyrosyl-DNA phosphodiesterase 1 (TDP1): qHTS in cells in absence of CPT. DT40 Tdp1-/- hTDP1 cells, no CPT, ATP luminescence, 48 h. Potency, µM (highest dose often 46.2 µM), without a hit: at the top dose activity change, negative = growth inhibition, actives largely listed as inhibitors. 420,000 tested, 15% active. AID 686978, 2013; also: potency is read from the fitted curve at half-maximal effect; % is scaled to controls: 0 for no effect and ±100 for the full control effect; nearly all actives have a fitted effect of over 55% in size
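Chicken DT40 Tdp1-/- cells complemented with human TDP1, screened without camptothecin (DMSO vehicle only), 400 cells/well. Compounds pin-transferred, cells incubated at 37 °C for at least 48 hr. Growth read as ATP-dependent luminescence (CellTiter-Glo, 30 min at RT).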
TGFb SMAD3 inh – qHTS for Inhibitors of TGF-b | HepG2 CAGA-GFP TGF-b/SMAD3 reporter, GFP fluorescence, 18 h; TGF-beta stimulated, 500 pg/mL final | Potency, µM (doses to about 46.1 µM), for inactives: top-dose activity, negative = inhibition, hits mostly inhibitors | 410,000 tested, 1.2% active | AID 588855, 2011; also: potency is read from the fitted curve at half-maximal effect; % is scaled to controls: 0 for no effect and ±100 for the full control effect; nearly all actives have a fitted effect of over 65% in size
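HEPG2 CAGA-GFP cells (1000/well, DMEM with 1% FBS) were pre-incubated 2 h at 37 degrees C, given compound by pin tool, then stimulated with TGF-beta at 500 pg/mL final for 18 h before per-cell GFP fluorescence imaging.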
* hit, by the source's call; ? = inconclusive; . = no result given; [ ] = remark or other dose. Most compounds without a hit are left out; they make up all but 19% or so of the library. Unless noted, calls follow the shape of the dose curve; as a rule, active = well fitted curve in the direction sought with a large enough effect; inconclusive = small, poorly fitted or top-dose-only effect, or another doubt; inactive = no such curve, though single readings can be large; an effect the other way counts as inactive or inconclusive.

SMILES	DT40 TDP1 CPT	HepG2 tox	ASM inhibitor	IL-1B inflam inh	DT40 TDP1 no CPT	TGFb SMAD3 inh
COc1ccc(NC(=O)CN(c2ccccc2OC)S(=O)(=O)c2cccs2)cc1Cl	?	7%	-2%	-6	15µM*	-1%
CCc1nc2ccc(C(=O)NCCc3ccc(SC)cc3)cc2nc1CC	?	-1%	.	.	?	-19%
COc1ccccc1NS(=O)(=O)c1cccc(NC(=O)c2nn(C)c(=O)c3ccccc23)c1	?	-30%	-22%	0	23µM*	-5%
COc1ccccc1C(=O)NCCSc1c(C)[nH]c2ccccc12	16µM*	-29%	.	.	23µM*	?
CCOC(=O)/C=C/C(=O)OCC(=O)Nc1cccc(Br)c1	-19%	-13%	1%	-62*	?	-3%
Cc1ccccc1CSc1nnc(-c2cccs2)n1Cc1ccco1	?	-28%	-2%	-29	23µM*	?
CCc1noc(C)c1C(=O)NNC(=O)COc1ccc(C)c(C)c1	2%	-1%	-3%	-1	8%	1%
C/C(=N\Nc1ccc([N+](=O)[O-])cc1)c1ccc(C#N)cc1	6%	-19%	78%	-1	-11%	-8%
COc1cccc(CCNC(=O)CCc2nnc(Cc3cc(OC)ccc3OC)o2)c1	1%	5%	1%	22	13%	-16%
Cc1nn(CC(=O)NCCCN2CCC(N3CCCCC3)CC2)c(=O)c2cc(-c3ccccc3)nn12	7.3µM*	-1%	-1%	-20	4.1µM*	5%
CCC1CCCCN1CCCNC(=O)c1c(C)oc2ncn(CC(C)C)c(=O)c12 (stereo not given)	2%	-12%	.	.	1%	-19%
Cn1c(OCc2ccc3c(c2)OCO3)nc2c1c(=O)n(Cc1ccc(Cl)c(Cl)c1)c(=O)n2C	?	0%	-5%	14	?	-4%
COc1cc2c(cc1OC)C(COc1ccc3c(C)cc(=O)oc3c1)N(C(=O)c1ccc(C)c(C)c1)CC2 (stereo not given)	?	-40%	.	.	16µM*	-9%
CCOC(=O)c1ccc(NC(=O)CC2C(=O)N(c3ccc(F)cc3)C(=O)N2Cc2ccc(C)cc2)cc1 (stereo not given)	16µM*	-24%	.	.	?	?
COc1ccc(NCc2cc3ccc(OC)cc3n(CC(=O)Nc3ccc(C)c(C)c3)c2=O)cc1	.	-15%	.	.	.	2%
COCC(=O)N1c2nc(-c3ccco3)nn2C2(CCCCC2)[C@@H]2CCCC[C@@H]21	?	3%	.	.	?	0%
C=C(C)Cn1c(CCn2c3ccccc3c3ccccc32)n[nH]c1=S	9.2µM*	-16%	-4%	19	5.8µM*	?
CCC(C(=O)Nc1c(C)cc(C)cc1C)n1c(=O)c(-c2ccccc2NC(C)=O)nc2ccccc21 (stereo not given)	-23%	-15%	.	.	?	7%
CCCCN(C)S(=O)(=O)c1ccc(C(=O)N(CCN(C)C)c2nc3ccc(C)cc3s2)cc1	-16%	0%	-2%	-9	-17%	2%
Cc1onc(-c2ccccc2)c1C(=O)NCCN1Cc2ccccc2OC(c2ccsc2)C1 (stereo not given)	-1%[9.04 µM]	.	.	.	15µM*	.
Cc1ccccc1C(=O)NC(=S)Nc1ccccc1C(=O)O	-13%	-3%	3%	18	-6%	-14%
O=C(C1CC1)N1CCN(c2nc3c(F)cc(F)cc3s2)CC1	?	-5%	.	.	15µM*	?
CCc1ccccc1NC(=O)c1cc(S(=O)(=O)NC2CCCC2)ccc1F	?	-19%	.	.	21µM*	-15%
COc1cc(OC)cc(OC2(C)CCN(Cc3ccc(OC(C)C)cc3)C2)c1 (stereo not given)	26µM*	-19%	.	13	23µM*	14%
COc1cc(/C=C2\CC/C(=C\c3cc(OC)c(O)c(OC)c3)C2=O)cc(OC)c1O	6.5µM*	-46%	-26%	-103*	5.8µM*	?
SMILES	DT40 TDP1 CPT	HepG2 tox	ASM inhibitor	IL-1B inflam inh	DT40 TDP1 no CPT	TGFb SMAD3 inh
CCSc1nn(CC(=O)Nc2cccc(CC)c2)c(N)c1S(=O)(=O)c1ccccc1	?	-39%	.	.	15µM*	11µM*
CCN1CCCc2cc(CN(CCN3CCOCC3)C(=S)Nc3ccc(C)cc3)ccc21	29µM*	-26%	1%	4	18µM*	-12%
Cc1ccsc1C(=O)C1CCCN(Cc2cccn2-c2ccc(Cl)cn2)C1 (stereo not given)	23µM*	-29%	-3%	-76*	26µM*	?
O=C(Nc1ccc(S(=O)(=O)N2CCc3ccccc32)cc1)C(F)(F)F	7%	-3%	-6%	-8	?	-10%
Cc1ccc(S(=O)(=O)Nc2ccc(SC(F)F)cc2)c(C)c1	?	-72%	-18%	?	?	13µM*
CCOCCCNC(=O)CN1C(=O)/C(=C/c2ccccc2)Sc2ccccc21	?	-30%	-2%	?	?	?
COc1ccccc1NC(=O)COc1ccc(/C=N/NS(=O)(=O)c2ccc(C)cc2)cc1	-14%	-28%	-12%	17	?	2%
COC(=O)c1ccc(CSc2c(C(C)C)cnc3c2c(=O)n(C)c(=O)n3C)cc1	?	9%	.	.	23µM*	-7%
Cc1nc(C)c(-c2nnc(-c3ccc(C(C)(C)C)cc3)o2)cc1C(=O)NN	?	12%	0%	18	23µM*	-27%
O=C(COCc1cc(-c2ccc3c(c2)OCO3)on1)Nc1cc(C(F)(F)F)ccc1Cl	?	1%	.	.	?	29%
COc1ccc(-n2ccn(CC(=O)NCc3ccc(C)cc3)c(=O)c2=O)cc1OC	-3%	-1%	.	.	-3%	2%
CCCCN1C(=O)C(O)(CC(=O)c2c(C)n[nH]c2C)c2cc(Br)ccc21 (stereo not given)	3%	6%	-1%	6	-20%	-21%
C=CCOc1cccn2c(N(C=O)Cc3ccccc3)c(CC)nc12	13µM*	-7%	.	31	12µM*	-7%
CCOC(=O)C1=C[C@@H](CC)N(S(=O)(=O)c2ccc(C)cc2)[C@H]1c1ccccc1	23µM*	-9%	.	12	15µM*	?
CC1(c2ccccc2Br)NC(=O)N(CC(=O)Nc2ccc(S(N)(=O)=O)cc2)C1=O (stereo not given)	-4%	-2%	-1%	2	-12%	11%

Assay outcomes deposited in PubChem BioAssay by National Center for Advancing Translational Sciences (NCATS).
